Assay outcomes: PubChem, several laboratories
A selection: hits, their analogues and other compounds. The true share with any hit is near 1.3%.
NCOA2 inhibitor – inhibition of GAL4-SRC2 driven luciferase reporter, primary screen, SRC2 inhibitor project, cell-based, luminescence; Nuclear receptor coactivator 2 (Homo sapiens), Q15596; HEK293 GAL4-SRC2 luciferase reporter; inhibition, % at 9 µM; hit rate 0.17% among 370,000;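 active means inhibition above the mean inhibition of all tested compounds plus 3 SD, set per campaign, cut at about 52% in these data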;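 further: 0% = DMSO treated cells and 100% = cells given Gossypol at 36 µM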
Gli-Sufu block – Gli-Sufu pathway antagonists, primary screen, luciferase luminescence, Sufu-KO-LIGHT cells, uHTS; Sufu-KO-LIGHT fibroblasts, Gli luciferase reporter luminescence; inhibition, % at 5 µM; hit rate 0.74% among 340,000; AID 588413, 2011;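 active means inhibition above about 55%, limit read from the data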;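 further: 0% = DMSO-treated cells and 100% = wells with medium but no cells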
NR2F2 inh – NR2F2 transcriptional activity inhibitors, primary screen, cell-based, luciferase reporter, HEK293T, luminescence | COUP transcription factor 2 (Homo sapiens), P24468 | HEK293T NGFI-A luciferase reporter | inhibition, % at 8.6 µM | hit rate 0.7% among 370,000 | AID 686940, 2013;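 active means inhibition above a per-plate cutoff, mean inhibition of test wells between control levels plus 3 SD, cut at about 38% in these data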;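 further: cells cotransfected with COUP-TFII expression vector driving the NGFI-A reporter; 0% = median of COUP-TF2 test wells and 100% = reporter-only cells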
SRC1 inh – SRC1 coactivator transcriptional activity inhibitors, primary screen, cell-based, luminescence; Nuclear receptor coactivator 1 (Homo sapiens), Q15788; HEK293 GAL4-SRC1 luciferase reporter; inhibition, % at 3.6 µM; hit rate 0.12% among 360,000; AID 588354, 2011;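 active means inhibition above the campaign mean plus 3 SD, with each screening campaign given its own cutoff, cut at about 60% in these data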;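 further: 0% = DMSO treated cells and 100% = gossypol at 36 µM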
NR5A2 inv ag – LRH-1 (NR5A2) inverse agonists, primary screen, cell-based, luminescence, HEK293T, StAR-luciferase reporter. Nuclear receptor subfamily 5 group A member 2 (Homo sapiens), O00482. LRH-1 transfected, 24 h. inhibition, % at 3.6 µM. hit rate 0.13% among 360,000. AID 602396, 2012;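 active means inhibition above the mean inhibition of all tested compounds plus 3 SD, cut at about 73% in these data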;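 further: 0% = DMSO wells and 100% = reporter-only cells lacking LRH-1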
NCOA3 inh – SRC3 coactivator transcriptional activity inhibitors, primary screen, cell-based, luminescence | HEK293 GAL4-SRC3 luciferase reporter | inhibition, % at 3.6 µM | hit rate 0.17% among 360,000;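 active means inhibition above a per-campaign cutoff, the mean of all compounds plus 3 SD, cut at about 60% in these data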;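 further: 0% = DMSO-treated cells and 100% = gossypol-treated cells at 36 µM; higher means less SRC3-driven luciferase light from the GAL4 reporter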
The depositor's hits bear a star; x = no result shown.

SMILES | NCOA2 inhibitor | Gli-Sufu block | NR2F2 inh | SRC1 inh | NR5A2 inv ag | NCOA3 inh
COc1cccc2c1C(=O)c1c(O)c3c(c(O)c1C2=O)CC(O)(C(C)=O)CC3OC1CC(O)C(O)C(C)O1 (stereo not drawn) | -296.4 | 55.3* | -88.5 | 52.3 | 42.7 | 19.9
CN(c1ccccc1)S(=O)(=O)c1ccc(NC(=O)c2nc(S(C)(=O)=O)ncc2Cl)cc1 | 56.4* | 16.1 | -1.1 | -25.7 | -1.6 | -20.1
C(=N\NC1=Nc2cccc3cccc1c23)/c1ccccn1 | 5.8 | 70.0* | -21.9 | -89.8 | -72.1 | -1.8
CCOC(=O)c1sc(NC(=O)CSc2n[nH]c(-c3ccccc3)n2)c(C#N)c1C | -13.9 | 16.1 | -2.4 | -24.3 | -1.7 | 2.0
Cc1ccc(-c2cc(C(=O)NCCCN3CCOCC3)no2)cc1 | 56.3* | 38.1 | 18.0 | 26.3 | 18.5 | 20.8
CC(C)CNC(=O)C1CSCCS(=O)(=O)N1Cc1ccccc1 (stereo not drawn) | -20.5 | x | -6.6 | x | x | x
CC(=O)Nc1cccc(-c2cnc(N)c(C(=O)c3cccnc3)n2)c1 | x | -6.5 | x | 78.6* | 74.8* | 78.3*
Cc1cc(C)cc(Nc2nc(-c3ccc(S(=O)(=O)N4CCCC4)cc3)cs2)c1 | 10.0 | -1.9 | 13.0 | 18.5 | 20.1 | 30.1
CC(C)(C)OC(=O)NCCCCCNC(=O)c1nc[nH]c1C(=O)NCc1ccc(CNC(=O)OC(C)(C)C)cc1 | 22.7 | 26.6 | 72.2* | 12.7 | 19.9 | 23.1
Cc1sc2ncnc(NCC3CCCO3)c2c1C (stereo not drawn) | 16.5 | 21.7 | 10.6 | -6.9 | 23.2 | 10.9
CN(C)c1ncnc2c1nnn2C1OC(CO)C(O)C1O (stereo not drawn) | 30.9 | x | -79.5 | 63.7* | 97.7* | 68.8*
Cc1ccnc(NC(=O)CCCOc2cc(=O)n(C)c3ccccc23)c1 | -13.1 | -119.0 | -21.1 | -4.1 | 73.9* | 39.6
CN(Cc1ccccc1)S(=O)(=O)c1cccc(C(=O)OCC2CCCCC2)c1 | -8.3 | x | -0.2 | x | x | x
CC(=O)C1=C(C)NC(SCC(=O)c2cc(Cl)ccc2Cl)=C(C#N)C1c1ccco1 (stereo not drawn) | -7.0 | 69.3* | 2.9 | 9.4 | 12.3 | 3.6
O=C(O)CCCCCCCCCCC1CCC(O)C1O (stereo not drawn) | 40.3 | 1.4 | 40.8* | 6.5 | 4.7 | 19.5
COc1ccc(C(=O)Nc2ccc(-c3ccc(C)o3)cc2)cc1S(=O)(=O)N1CCOCC1 | 16.3 | 11.8 | 75.1* | 24.9 | 24.3 | 22.1
CCCCNS(=O)(=O)CC1NCc2ccc(C)cc21 (stereo not drawn) | -22.8 | x | 2.5 | x | x | x
CCC(=O)Nc1cc2nn(-c3ccc(C)cc3)nc2cc1C | 6.4 | 39.5 | 46.3* | 43.8 | 18.4 | 33.6
CN(C)S(=O)(=O)c1ccc(-c2csc(N/N=C/c3ccco3)n2)cc1 | 30.3 | 5.7 | 20.5 | 58.9 | 1.4 | 73.3*
CCCC(=O)NC(c1ccc(N(C)C)cc1)c1ccc2cccnc2c1O (stereo not drawn) | 27.4 | 86.1* | -29.1 | 15.7 | 72.0 | 55.7
CCOC(=O)N1CCN(C(=O)C[C@H]2C[C@@]3(C(=O)OC)C(=C[C@H](C(C)C)O[C@@H]3C3CC3)N(Cc3ccc4c(c3)OCO4)C2=O)CC1 | 6.0 | x | -8.1 | x | x | x
COc1ccc(C(=O)C(CCC(CNC(C)(C)C)C(=O)c2ccc(OC)cc2)CNC(C)(C)C)cc1 (stereo not drawn) | 53.8* | -11.0 | 2.8 | 22.7 | 11.6 | 34.9
CC[C@@]1(O)C(=O)OCc2c1cc1n(c2=O)Cc2cc3c(N)cccc3nc2-1 | 46.7 | 65.2* | 12.1 | 57.5 | 91.3* | 73.5*
C#CC[N+]1(CC#Cc2ccccc2)CCCC1 | -14.0 | 1.1 | -6.2 | -28.5 | 7.0 | 25.7
COc1ccc(-n2cc(-c3ccccc3)[nH]c2=S)cc1 | -21.8 | -32.4 | -13.9 | -44.1 | -71.4 | -42.6
SMILES | NCOA2 inhibitor | Gli-Sufu block | NR2F2 inh | SRC1 inh | NR5A2 inv ag | NCOA3 inh
O=C(NCCc1ccccc1)OCc1cn(-c2ccc(F)c(F)c2)nn1 | 3.6 | x | 0.7 | x | x | x
COc1ccc2c(c1)CCCN2C(=O)C1CCCN(S(=O)(=O)c2ccc(Br)s2)C1 (stereo not drawn) | 10.8 | x | 26.4 | x | x | x
COc1ccc(NS(=O)(=O)c2ccc(O)c(NC(=O)c3ccc(S(=O)(=O)N4CCCCCC4)cc3)c2)cc1 | 4.0 | 2.7 | -0.6 | 11.4 | -2.9 | 7.9
COc1ccc2c(c1)CN1C(=O)N(C3CCCC3)S(=O)(=O)CC21 (stereo not drawn) | -12.1 | x | 3.9 | x | x | x
Cc1ccc(NC(=O)OCCCN2C(=O)CCC23CCC(C)CC3)cc1C (stereo not drawn) | -29.5 | x | -17.9 | x | x | x
CCN(C)C(=O)CN1C(=O)C2CCCCN2C(=O)c2ccccc21 (stereo not drawn) | 15.4 | x | 7.6 | x | x | x
COc1ccc(/C=N/NC(=O)c2cc(-c3ccccc3)nc3ccccc23)cc1O | -22.6 | -1.3 | 4.7 | 6.4 | -3.9 | 7.5
COc1cccc2c1C(=N)c1c(O)c3c(c(O)c1C2=O)CC(O)(C(C)=O)CC3OC1CC(N)C(O)C(C)O1 (stereo not drawn) | x | 75.5* | x | 57.0 | 27.6 | 32.9
Cc1cc(C=C2C(=O)c3ccccc3C2=O)c(C)n1-c1ccccc1 | 2.7 | 12.2 | -0.3 | 2.3 | -7.3 | 85.0*
COc1ccc(CCNC(=O)Nc2ccc3c(c2)[C@]2(CC(=O)N(CC(C)C)C2c2ccccc2)C(=O)N3C)cc1OC (stereo partly drawn) | 15.8 | x | -11.5 | x | x | x
O=C(O)CCCCCCCC(=O)O | -12.8 | -5.7 | 14.9 | 3.2 | 0.4 | -8.9
CCC(=O)NC(c1cc(Cl)c2cccnc2c1O)C(C)C (stereo not drawn) | 20.8 | 5.5 | 8.2 | 11.7 | 20.6 | 15.8
NC1=NC[C@H](Cc2ccccc2)N1CCCCC1CCCCC1 | 1.9 | 57.9* | -13.6 | -9.4 | 2.5 | 6.0
COC(=O)[C@]12C[C@H](CC(=O)NCc3ccccc3)C(=O)N(Cc3cccc4ccccc34)C1=C[C@H](COCc1ccccc1)O[C@@H]2C | -19.5 | x | -11.6 | x | x | x
O=S(=O)(c1cc(C(F)(F)F)ccc1Cl)N1CCCCCC1 | -22.4 | -3.0 | 9.6 | 5.9 | -9.7 | 11.0
Cc1ccccc1NC(=S)N1CCN(Cc2ccc3c(c2)OCO3)CC1 | -27.5 | -2.9 | 3.0 | -0.7 | 16.7 | 6.0
Cc1ccc(-n2c(SCC(=O)c3ccc(F)cc3)nnc2-c2cnccn2)cc1 | -27.7 | x | 14.7 | x | x | x
CCCCC(=O)NC(c1ccc(OC)cc1)c1ccc2cccnc2c1O (stereo not drawn) | 4.7 | x | 12.1 | 13.7 | 102.6* | 35.9
CCC[C@H]1[C@@H](NC(=O)C2CCC2)CC[C@@]23CCCN2C(=O)CCC[C@@H]13 | x | x | -11.4 | x | x | x
COc1ccc(C(=O)OCCN(C)C2CN(Cc3cn(Cc4cccc(F)c4)nn3)S(=O)(=O)C2)cc1OC (stereo not drawn) | -18.2 | x | -10.8 | x | x | x
